In PubChem BioAssay (NCI):
Values joined by “and” are separate entries in the source; they are usually repeats but may differ in a detail not shown here. Equal values may be shown once. About 79,000 compounds went through this panel and 15% of them were active in at least one assay; those are over-represented in the sample as a whole. A number with no mark means an inactive call. Active and inactive are the calls of the source. Rule as the data show it: active = growth inhibition above about 70%; inactive = the rest. Where a SMILES comes first, the peptide text is derived from it. [ ]: non-standard residue; d: D form. The star is where a group is joined. NMeF = CN[C@@H](Cc1ccccc1)C(=O)O; NMeV = CN[C@H](C(=O)O)C(C)C; Boc = CC(C)(C)OC(=O)*; OBn = c1ccc(CO*)cc1

Key:
[1] = NCI Yeast Anticancer Drug Screen. Data for the rad50 strain (AID 155);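 also: 0% = growth of vehicle-only cultures of the same strain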; conditions: S. cerevisiae rad50 strain growth inhibition, active compounds read high; at 50.0 µM unless noted
Outline: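 Growth of the mutant yeast was measured after compound exposure and referenced to vehicle-treated cultures.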

[2] = NCI Yeast Anticancer Drug Screen. Data for the mec2-1 strain (AID 157); conditions: S. cerevisiae mec2-1 strain, active compounds read high; at 50.0 µM unless noted
Outline: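 Mutant yeast (mec2-1) grown with compound; growth inhibition relative to vehicle control reported.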

[3] = NCI Yeast Anticancer Drug Screen. Data for the sgs1 mgt1 strain (AID 161);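 also: 0% = growth of cultures given vehicle only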; conditions: S. cerevisiae sgs1 mgt1 strain, active compounds read high; at 50.0 µM unless noted
Outline: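 Compounds are added to genetically altered yeast, and growth is compared with cultures given vehicle alone to give percent inhibition.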

[4] = NCI Yeast Anticancer Drug Screen. Data for the cln2 rad14 strain (AID 165);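 also: 0% = growth equal to vehicle treated cultures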; conditions: S. cerevisiae cln2 rad14 strain, active compounds read high; at 50.0 µM unless noted
Outline: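 Readout is yeast growth inhibition versus vehicle-treated controls, using a strain with cln2 and rad14 alterations exposed to compound.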

[5] = NCI Yeast Anticancer Drug Screen. Data for the bub3 strain (AID 167); conditions: S. cerevisiae bub3 mutant strain, active compounds read high; at 50.0 µM unless noted
Outline: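 Whole-cell yeast assay. The mutant strain was incubated with compounds, and growth inhibition was determined by comparison with vehicle-treated cells.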

[6] = NCI Yeast Anticancer Drug Screen. Data for the mlh1 rad18 strain (AID 175); conditions: S. cerevisiae mlh1 rad18 strain growth inhibition, active compounds read high; at 50.0 µM unless noted
Outline: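 Genetically defined yeast (DNA repair-deficient) exposed to compounds; growth inhibition determined relative to vehicle.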

Fc1ccccc1-c1nn2c(C34CC5CC(CC(C5)C3)C4)nnc2s1
growth inhibition [1]: 6.45% | growth inhibition [2]: -33.1% | growth inhibition [3]: -29.6% | growth inhibition [4]: -14.5% | growth inhibition [5]: -11.8% | growth inhibition [6]: -52%

Cc1nc2[nH]ncc2c(=O)n1-c1ccccc1Cl
growth inhibition [1]: 6% | growth inhibition [2]: -4.1% | growth inhibition [3]: 5.95% | growth inhibition [4]: 5.35% | growth inhibition [5]: 3.75% | growth inhibition [6]: 9%

COc1cc2c(cc1OC)C1C(C)c3ccc(OC)c(OC)c3CN1CC2 (centres undefined)
growth inhibition [1]: 0.65% | growth inhibition [2]: -43% | growth inhibition [3]: -3.25% | growth inhibition [4]: -0.95% | growth inhibition [5]: -29.6% | growth inhibition [6]: -8.6%

CCOC(=O)C12CCCC1(O)N(NC(=O)OC)C(C)=C2C(=O)OC (centres undefined)
growth inhibition [1]: -6.6% | growth inhibition [2]: -7.65% | growth inhibition [3]: 2.05% | growth inhibition [4]: -63.4% | growth inhibition [5]: -5.6% | growth inhibition [6]: -6.5%

CCC1CN2CCc3cc(OC)c(OC)cc3C2CC1=O (centres undefined)
growth inhibition [1]: -11.3% | growth inhibition [2]: -5.4% | growth inhibition [3]: -8.65% | growth inhibition [4]: -2.65% | growth inhibition [5]: 1.15% | growth inhibition [6]: -22.1%

Cc1ccc(S(=O)(=O)Oc2ccc3oc4cccc(NCCN(C)C)c4c(=O)c3c2)cc1
growth inhibition [1]: -3.5% | growth inhibition [2]: -13.7% | growth inhibition [3]: -21.4% | growth inhibition [4]: 5% | growth inhibition [5]: -6.4% | growth inhibition [6]: 3.1%

CCOC(=O)c1c(NS(=O)(=O)c2ccc(C)cc2)sc(C)c1-c1ccccc1
growth inhibition [1]: -21.4% | growth inhibition [2]: -0.45% | growth inhibition [3]: -6.2% | growth inhibition [4]: 67.8% | growth inhibition [5]: 6.85% | growth inhibition [6]: -3.65%

CCOC(=O)C1=C(C(=O)c2ccc(OC)cc2)C(c2ccc([N+](=O)[O-])cc2)C(C(=O)c2ccc(OC)cc2)=C(C(=O)OCC)N1
growth inhibition [1]: 11.1% | growth inhibition [2]: 5.8% | growth inhibition [3]: 0.1% | growth inhibition [4]: 14.1% | growth inhibition [5]: 4.95% | growth inhibition [6]: -3.25%

C=C1CC2(OC1=O)c1ccccc1C=Cc1ccccc12
growth inhibition [1]: 26.8% | growth inhibition [2]: 13.4% | growth inhibition [3]: 55.1% | growth inhibition [4]: 48.8% | growth inhibition [5]: 47.5% | growth inhibition [6]: 50.4%

O=C(Cc1ccccc1)CC(CC(=O)Cc1ccccc1)c1ccccc1
growth inhibition [1]: 31% | growth inhibition [2]: -16.7% | growth inhibition [3]: 6.6% | growth inhibition [4]: 15.8% | growth inhibition [5]: 3.7% | growth inhibition [6]: -6.15%

CC(=O)OC1CCC2(C)C(CCC3(C)C2C(=O)C=C2C4CC(C)(C(=O)O)CCC4(C)CCC23C)C1(C)C (centres undefined)
growth inhibition [1]: -3.8% | growth inhibition [2]: -9.5% | growth inhibition [3]: -13% | growth inhibition [4]: -4.25% | growth inhibition [5]: -5.75% | growth inhibition [6]: -8.5%

Cc1nn(C(C)C(=O)N(C)C)c(Br)c1Br (centres undefined)
growth inhibition [1]: 2.05% | growth inhibition [2]: 4.7% | growth inhibition [3]: 0.75% | growth inhibition [4]: -30.4% | growth inhibition [5]: -25.7% | growth inhibition [6]: 3.15%

N#C/C=C\c1ccc(-c2cc(C(F)(F)F)cc(C(F)(F)F)c2)o1
growth inhibition [1]: -49% | growth inhibition [2]: -22.6% | growth inhibition [3]: -42.5% | growth inhibition [4]: 3.65% | growth inhibition [5]: 10.8% | growth inhibition [6]: -57.5%

Cc1ccc(OS(=O)(=O)c2cccc(S(=O)(=O)Oc3ccc(C)cc3)c2)cc1
growth inhibition [1]: 19.9% | growth inhibition [2]: 3.35% | growth inhibition [3]: 8.9% | growth inhibition [4]: 7.7% | growth inhibition [5]: 9.45% | growth inhibition [6]: 6.15%

O=C(OC(c1ccccc1)C(c1ccccc1)N1CCOCC1)c1ccc([N+](=O)[O-])cc1 (centres undefined)
growth inhibition [1]: 54.8% | growth inhibition [2]: 8.3% | growth inhibition [3]: 55.4% | growth inhibition [4]: -4.9% | growth inhibition [5]: 17.1% | growth inhibition [6]: 54.6%

Cc1ccc2nc(NC(=O)C(=O)C(C#N)c3nc4ccccc4s3)sc2c1 (centres undefined)
growth inhibition [1]: 11.2% | growth inhibition [2]: 1.75% | growth inhibition [3]: 19.7% | growth inhibition [4]: 25.6% | growth inhibition [5]: 18.5% | growth inhibition [6]: 19.2%

CN(C)C(=S)/N=c1\ssc(=S)n1Cc1ccccn1
growth inhibition [1]: 3.05% | growth inhibition [2]: -11.9% | growth inhibition [3]: 1.8% | growth inhibition [4]: 22.1% | growth inhibition [5]: -9.55% | growth inhibition [6]: -10.9%

CCCCCCCCCCCCC(=O)N1CCOCC1
growth inhibition [1]: 99.5% (active) | growth inhibition [2]: 99.7% (active) | growth inhibition [3]: 99.8% (active) | growth inhibition [4]: 99.5% (active) | growth inhibition [5]: 99.6% (active) | growth inhibition [6]: 99.5% (active)

N#CC1(OC2CCCCO2)Cc2ccccc2C1 (centres undefined)
growth inhibition [1]: 16.8% | growth inhibition [2]: 2.45% | growth inhibition [3]: -13.3% | growth inhibition [4]: -48.9% | growth inhibition [5]: -5.45% | growth inhibition [6]: -1.15%

O=CC(O)C(O)C(O)C(O)C(O)C(O)CO (centres undefined)
growth inhibition [1]: 16% | growth inhibition [2]: 10.7% | growth inhibition [3]: 28.1% | growth inhibition [4]: -1.55% | growth inhibition [5]: 5.9% | growth inhibition [6]: 19.6%

CN(C)C(n1cc2c(c1)-c1ccc(Cl)cc1C(c1ccccc1F)=NC2)n1cc2c(c1)-c1ccc(Cl)cc1C(c1ccccc1F)=NC2
growth inhibition [1]: 11.8% | growth inhibition [2]: -8.8% | growth inhibition [3]: 1% | growth inhibition [4]: 7.8% | growth inhibition [5]: -7.55% | growth inhibition [6]: -22.9%

c1ccc2c(c1)/C(=N/c1nccs1)N/C2=N\c1nccs1
growth inhibition [1]: 14.1% | growth inhibition [2]: -6.35% | growth inhibition [3]: -12.2% | growth inhibition [4]: -25.6% | growth inhibition [5]: 13.1% | growth inhibition [6]: -6.65%

COc1ccc(C2=Nc3ccccc3N=C(SC)C2)cc1
growth inhibition [1]: 42.2% | growth inhibition [2]: -5.3% | growth inhibition [3]: 51.1% | growth inhibition [4]: 6.75% | growth inhibition [5]: 53.7% | growth inhibition [6]: 32.5%

CC(C)[C@@H](C(=O)N1CCC[C@H]1C(=O)OCc1ccccc1)N(C)C(=O)[C@H](C(C)C)N(C)C(=O)[C@H](Cc1ccccc1)N(C)C(=O)[C@H](NC(=O)OC(C)(C)C)C(C)C (Boc-[dV][NMeF][NMeV][NMeV]P-OBn)
growth inhibition [1]: -41.9% | growth inhibition [2]: -42.1% | growth inhibition [3]: -38.2% | growth inhibition [4]: -38.1% | growth inhibition [5]: -42.6% | growth inhibition [6]: -36.3%

OC(CN1CCCCC1)c1cc(-c2ccccc2)no1 (centres undefined)
growth inhibition [1]: 31.8% | growth inhibition [2]: 11.6% | growth inhibition [3]: 33.5% | growth inhibition [4]: 24.6% | growth inhibition [5]: 23.6% | growth inhibition [6]: 16.4%

O=C1C(NCCc2cc(Br)c(O)c(Br)c2)=CC(=O)c2ncccc21
growth inhibition [1]: 31.9% | growth inhibition [2]: 37% | growth inhibition [3]: 33.9% | growth inhibition [4]: 18.2% | growth inhibition [5]: 34% | growth inhibition [6]: 28.4%

COc1cc(C2c3cc4c(c(OC)c3CC3COC(=O)[C@@H]32)OCO4)cc(OC)c1O (some centres undefined)
growth inhibition [1]: 85.9% (active) | growth inhibition [2]: 86.2% (active) | growth inhibition [3]: 80.5% (active) | growth inhibition [4]: 76.3% (active) | growth inhibition [5]: 82.8% (active) | growth inhibition [6]: 87.7% (active)

Cc1ccc(S(=O)(=O)N(CC(=O)c2ccccc2)c2ccc(Br)cc2)cc1
growth inhibition [1]: 22.9% | growth inhibition [2]: 6.6% | growth inhibition [3]: 26.1% | growth inhibition [4]: 4.9% | growth inhibition [5]: 2.05% | growth inhibition [6]: 16.1%

CCOC(=O)C(C#N)=C(C)C
growth inhibition [1]: -12.6% and 26.9% | growth inhibition [2]: 7.8% and 2.75% | growth inhibition [3]: -2.55% and 17% | growth inhibition [4]: -19.1% and -1.1% | growth inhibition [5]: 0.65% and -13.8% | growth inhibition [6]: 20.4% and 17.1%

COC1OC(COC(=O)c2ccc([N+](=O)[O-])cc2)C2SC12 (centres undefined)
growth inhibition [1]: 9.5% | growth inhibition [2]: -9.1% | growth inhibition [3]: 1.8% | growth inhibition [4]: -27.6% | growth inhibition [5]: 6.7% | growth inhibition [6]: 2.65%

Nc1cccc(S(=O)(=O)NNc2cc(Cl)ccc2Cl)c1
growth inhibition [1]: 98.7% (active) | growth inhibition [2]: 98.6% (active) | growth inhibition [3]: 98.8% (active) | growth inhibition [4]: 98.8% (active) | growth inhibition [5]: 98.3% (active) | growth inhibition [6]: 99% (active)

CC(C)COC(c1ccc2c(c1)OCO2)C(C)Br (centres undefined)
growth inhibition [1]: 34.5% | growth inhibition [2]: 39.5% | growth inhibition [3]: 22.4% | growth inhibition [4]: 0.3% | growth inhibition [5]: 48.5% | growth inhibition [6]: 58.5%

Cc1cc([N+](=O)[O-])ccc1P(=O)(O)O
growth inhibition [1]: 8.55% | growth inhibition [2]: 7.6% | growth inhibition [3]: 0% | growth inhibition [4]: -0.65% | growth inhibition [5]: -3.8% | growth inhibition [6]: -7.95%

C/C=C(/Br)C(=O)O
growth inhibition [1]: -11.6% | growth inhibition [2]: -6% | growth inhibition [3]: -10.2% | growth inhibition [4]: -53.5% | growth inhibition [5]: -5.2% | growth inhibition [6]: -12.9%

CCCCCCCCN(CCCCCCCC)CC(O)c1ccnc2c(Cl)cc(Cl)cc12 (centres undefined)
growth inhibition [1]: 16.5% | growth inhibition [2]: 15.2% | growth inhibition [3]: 43.2% | growth inhibition [4]: 5.7% | growth inhibition [5]: 4.85% | growth inhibition [6]: 33.3%

CC(=O)NNc1nc(C)c(C(/C=C/c2ccc(Cl)cc2)=N/NC(=O)C[N+](C)(C)C)s1
growth inhibition [1]: 15.1% | growth inhibition [2]: 7.25% | growth inhibition [3]: 9.15% | growth inhibition [4]: 21.8% | growth inhibition [5]: 21.4% | growth inhibition [6]: -0.25%

CC(C)(C)C(=O)NC(OC(NC(=O)C(C)(C)C)C(=O)C(C)(C)C)C(=O)C(C)(C)C (centres undefined)
growth inhibition [1]: 4.05% | growth inhibition [2]: 6.25% | growth inhibition [3]: -21.4% | growth inhibition [4]: -0.6% | growth inhibition [5]: -0.1% | growth inhibition [6]: 21%

CC1(C)OC(CCl)C2OC(C)(C)OC(CCl)C2O1 (centres undefined)
growth inhibition [1]: 11.1% | growth inhibition [2]: 9.3% | growth inhibition [3]: -7.35% | growth inhibition [4]: 3.85% | growth inhibition [5]: -4.95% | growth inhibition [6]: 2.75%

CCCC(=O)NC1CCCCC1
growth inhibition [1]: -22.2% | growth inhibition [2]: 8.05% | growth inhibition [3]: -26.9% | growth inhibition [4]: 26.5% | growth inhibition [5]: -24.1% | growth inhibition [6]: -23.1%
